Bioassay records (PubChem)
Shown are actives, neighbours in structure and some others; about 3% of the full set was active somewhere.
Rv3671c inh: inhibitors of M. tuberculosis serine protease Rv3671c. hit rate 0.048% among 320,000. AID 2606. inhibition, % at 5.96 µM; in the data active = inhibition above about 38%;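 also: extracellular domain of Rv3671c used as enzyme; 0% = enzyme with DMSO and 100% = no enzyme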
Mtb BioA inh: BioA (M. tuberculosis) enzyme inhibition; purified M. tuberculosis BioA enzyme, plate reader; inhibition, % at 9.99 µM; hit rate 0.096% among 360,000; AID 602481; in the data active = inhibition above about 40%
FBA Mtb inh: inhibits M. tuberculosis FBA enzyme | purified M. tuberculosis FBA, fluorescence read-out | inhibition, % at 1 µM | hit rate 2.3% among 360,000; in the data active = inhibition above about 27%;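 also: 0% = vehicle and 100% = reference inhibitor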
Target sequence (P9WQA3 whole entry, looked up): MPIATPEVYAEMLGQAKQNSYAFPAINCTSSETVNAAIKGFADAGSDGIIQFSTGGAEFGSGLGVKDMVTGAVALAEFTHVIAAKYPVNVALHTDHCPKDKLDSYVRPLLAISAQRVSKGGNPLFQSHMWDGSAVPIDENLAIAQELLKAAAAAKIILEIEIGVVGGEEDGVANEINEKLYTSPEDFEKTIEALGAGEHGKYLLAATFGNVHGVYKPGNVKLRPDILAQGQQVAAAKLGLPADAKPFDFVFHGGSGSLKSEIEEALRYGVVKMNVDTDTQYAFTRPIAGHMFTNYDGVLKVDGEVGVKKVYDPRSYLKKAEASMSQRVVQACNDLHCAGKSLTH
FadD28 FP inh: blocks FadD28 binding to the bisubstrate probe. inhibition, % at 12.5 µM. fluorescence polarization. hit rate 0.22% among 360,000; in the data active = inhibition above about 8.5%, passing the limit was not always enough
GDH-TPI counter: GDH-TPI coupled enzyme inhibition counter-screen | GDH-TPI coupled enzyme counterscreen, NADH absorbance | inhibition, % at 4.8 µM | hit rate 1.2% among 360,000 | AID 588335; in the data active = inhibition above about 30%;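 also: 0% = DMSO wells and 100% = wells lacking the enzyme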
Starred values were filed as active, the others as inactive; . = no result given; + = active, no number.

SMILES	Rv3671c inh	Mtb BioA inh	FBA Mtb inh	FadD28 FP inh	GDH-TPI counter
O=C(NN=Cc1ccccc1OC(F)F)c1ccc(NS(=O)(=O)c2cccs2)cc1	2	0	-4	-6	32*
C[C@@H]1CN([C@H](C)CO)C(=O)c2cccc(NS(=O)(=O)c3cn(C)cn3)c2O[C@H]1CN(C)Cc1ccc2c(c1)OCO2	.	0	.	.	.
CO[C@@H]1CN(C)C(=O)c2cc(NC(C)=O)ccc2OC[C@@H](C)N(Cc2ccc(F)cc2)C[C@H]1C	.	0	.	.	.
COc1ccccc1/C=C/C=N/NC(=O)c1ccc(=O)n(C)c1	1	0	2	-2	51*
O=C(C[C@H]1CC[C@H]2[C@@H](COC[C@@H](O)CN2S(=O)(=O)c2ccccc2)O1)Nc1ccccc1	.	0	.	.	.
COc1ccccc1N1CCN(C(=O)CSc2nc(-c3ccco3)cc(C(F)(F)F)n2)CC1	-6	.	0	-2	32*
CC(=O)Nc1ccc(S(=O)(=O)Nc2cc(C)cn(Cc3ccccc3)c2=O)cc1	-7	-3	70*	-2	8
CCCCN1C2=C(C(=O)CC(C)(C)C2)C(c2ccccc2)C2=C1c1ccccc1C2=O (stereo unspecified)	7	-2	-1	0	5
CCC(CC)c1nnc(NC(=O)COc2ccc3c(C)cc(=O)oc3c2)s1	1	0	2	.	14
O=C(O)CC(C(=O)O)N1C(=O)/C(=C/c2ccc(-c3nc4ccccc4s3)o2)SC1=S (stereo unspecified)	11	-3	-1	29*	6
C[C@@H]1CN([C@@H](C)CO)C(=O)c2cc(-c3ccccc3)cnc2O[C@H]1CN(C)C(=O)c1ccccn1	.	4	.	.	.
COc1ccc(OC)c(/C=C/C(=O)N2CCN(S(=O)(=O)c3cc(C)ccc3C)CC2)c1	1	-1	16	-1	4
O=C(COC(=O)c1ccc(S(=O)(=O)N2CCCC2)cc1)Nc1ccccc1	0	-6	3	0	1
COC(=O)Nc1nnc(/C=C/c2ccccc2)s1	0	.	+	0	24
CC(C)Nc1cc(C(C)(C)C)nc2c(-c3ccccc3)cnn12	1	.	29*	-3	10
Cc1ccc(C(=O)NCCN(C)C)c(C)c1	7	1	3	-4	7
CC(C)NC(=O)N(C)C[C@@H]1Oc2ccc(NC(=O)Nc3cccc4ccccc34)cc2CC(=O)N([C@@H](C)CO)C[C@@H]1C	.	1	.	.	.
COc1c(O)ccc(/C=N\NC(=O)c2ccc3c(c2)OCO3)c1[N+](=O)[O-]	8	-2	-2	-3	33*
COc1ccc([C@@H]2CC(=O)c3c(O)cc(O[C@@H]4O[C@H](CO[C@@H]5O[C@@H](C)[C@H](O)[C@@H](O)[C@H]5O)[C@@H](O)[C@H](O)[C@H]4O)cc3O2)cc1O	-10	-2	5	0	8
CC1(C)CC(NC(=O)c2cc([N+](=O)[O-])cc([N+](=O)[O-])c2)CC(C)(C)N1	2	0	-1	0	-4
CC(=O)NC(NC(C)=O)c1ccc(N(C)C)cc1	-12	2	-2	-1	47*
CC1CCCCN1C(=O)c1cc2c(=O)n3ccccc3nc2s1 (stereo unspecified)	0	4	101*	-1	19
O=C(O)COc1ccc2c3c(c(=O)oc2c1)CCCC3	-4	.	0	0	6
COc1ccc(/C=N/NC(=O)c2ccc(Cl)c(S(N)(=O)=O)c2)cc1OCC(N)=O	-2	0	2	-4	30
C[C@@H]1CN([C@@H](C)CO)C(=O)c2cc(NC(=O)CCC(F)(F)F)ccc2O[C@@H](C)CCCCO[C@@H]1CN(C)CC1CCCCC1	.	3	.	.	.
SMILES	Rv3671c inh	Mtb BioA inh	FBA Mtb inh	FadD28 FP inh	GDH-TPI counter
C[C@@H]1CN([C@H](C)CO)C(=O)c2ccccc2-c2ccccc2CO[C@H]1CN(C)C(=O)c1ccncc1	.	0	.	.	.
O=C(N/N=C/c1ccc([N+](=O)[O-])cc1)c1[nH]ncc1Br	-11	-1	+	-2	20
COCCCNC(=S)N/N=C/c1ccc(N(C)C)cc1	8	.	48*	-3	15
O=c1c2c(nc3cc(-c4ccc(F)cc4)[nH]n13)CCCC2	1	-1	22	-3	0
CC(=O)Nc1ccc(C=NNc2ccc(S(=O)(=O)Nc3ccccc3C(=O)O)cc2[N+](=O)[O-])cc1	26	7	-2	28*	48*
CC(=O)N(C)C[C@H]1Oc2cc(C#CC(C)C)ccc2S(=O)(=O)N([C@H](C)CO)C[C@H]1C	.	1	.	.	.
CCOC(=O)CNC(=O)N(CCOC)CC1CCCN(C2Cc3ccccc3C2)C1 (stereo unspecified)	-1	0	+	-3	-8
Cc1cc(/C=C2\SC(=S)NC2=O)c(C)[nH]1	-1	4	-12	33*	6
CCOCCCn1c(=N)c(C(N)=S)cc2c(=O)n3cccc(C)c3nc21	0	-3	77*	-4	5
C[C@@H]1CN([C@H](C)CO)C(=O)c2cc(C#CC3CCCC3)cnc2O[C@H]1CN(C)C(=O)c1ccncc1	.	1	.	.	.
C[C@@H]1CN([C@H](C)CO)C(=O)c2cccc(NC(=O)Nc3ccccc3)c2O[C@H]1CN(C)C(=O)NC1CCCCC1	.	-1	.	.	.
O=C(NCc1ccco1)c1nc2nc(-c3cccs3)cc(C(F)(F)F)n2n1	2	.	+	0	28
CC(=O)Nc1ccc2c(COC(=O)[C@H](C)N3C(=O)C4CCCCC4C3=O)cc(=O)oc2c1 (stereo partly specified)	4	-1	+	-4	32*
COc1cccc(Cn2c(N)c(C#N)c3nc4ccccc4nc32)c1OC	-30	.	7	-1	7
O=C1NC(=S)S/C1=C\C=C\c1ccc([N+](=O)[O-])o1	.	2	-29	14*	26
COCOc1cc(O)c2c(=O)c(OCOC)c(-c3ccc(OCOC)c(OCOC)c3)oc2c1	4	1	-1	-3	7
CCCC(=O)c1cc2ccccc2oc1=O	-7	0	1	-4	0
CCC(=O)Oc1ccc2c(c1)OC1(OC(C)=O)OC(C)CC1=C2C (stereo unspecified)	11	-2	+	-1	21
Cc1cccc2cc(C#N)c(NCc3ccccc3)nc12	7	1	30*	-5	-1
CC(=O)N1N=C(c2ccc(C)o2)CC1c1ccc(F)cc1 (stereo unspecified)	7	.	-1	0	71*
O=C(NCCC1=CCCCC1)c1ccc(Cl)cc1	-7	.	.	.	.
Cc1cc(C(=O)Nc2cccc3c2O[C@H](CN(C)Cc2ccncc2)[C@@H](C)CN([C@@H](C)CO)C3=O)n(C)n1	.	-5	.	.	.
Cc1cccc(/N=C/c2c(O)[nH]c3ccccc23)n1	5	.	0	0	45*
CN1CCN(c2ccc(NC(=O)c3ccc(-c4ccc(Br)cc4)o3)cc2)CC1	27	.	-1	0	15
O=C(C[C@@H]1C[C@H]2c3cc(NC(=O)C4CCOCC4)ccc3O[C@H]2[C@@H](CO)O1)NC1CCCCC1	.	1	.	.	.
CN1CCC(OC(c2ccccc2)c2ccccc2)CC1	7	3	0	-1	-3
COc1ccc(C(=O)c2oc3ccc(OC)cc3c2NC(C)=O)cc1	0	.	-1	2	11
N#C/C(=C\c1ccc(OCc2ccc(C(=O)O)cc2)cc1)C(=O)NCc1ccccc1	-5	-1	0	-1	36*
